ERa coact pot – ER-alpha (human) coactivator binding potentiation. P03372. TR-FRET ERalpha-LBD/SRC-Cy5 coactivator binding, 2 h; 100 = basal binding, no effect. coactivator binding (% of control), % at 25.6 µM. 1.3% of 86,000 active. AID 639; in the data active = activity above about 200%;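 also: binding measured in presence of low estradiol as agonist stimulus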
DAT uptake mod – modulates human dopamine transporter uptake under cocaine | Q01959 | LLC-PK1 hDAT cells, [14C]-dopamine uptake with cocaine IC80; actives deviate in either direction | B-score at 10 µM | 1.3% of 110,000 active;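 active = Z score or B-score, a plate-position-corrected score, falls beyond the plate's 99.7% confidence bounds, in either direction; inactive = both scores lie inside the 99.7% bounds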
Target sequence (Q01959 whole entry, looked up): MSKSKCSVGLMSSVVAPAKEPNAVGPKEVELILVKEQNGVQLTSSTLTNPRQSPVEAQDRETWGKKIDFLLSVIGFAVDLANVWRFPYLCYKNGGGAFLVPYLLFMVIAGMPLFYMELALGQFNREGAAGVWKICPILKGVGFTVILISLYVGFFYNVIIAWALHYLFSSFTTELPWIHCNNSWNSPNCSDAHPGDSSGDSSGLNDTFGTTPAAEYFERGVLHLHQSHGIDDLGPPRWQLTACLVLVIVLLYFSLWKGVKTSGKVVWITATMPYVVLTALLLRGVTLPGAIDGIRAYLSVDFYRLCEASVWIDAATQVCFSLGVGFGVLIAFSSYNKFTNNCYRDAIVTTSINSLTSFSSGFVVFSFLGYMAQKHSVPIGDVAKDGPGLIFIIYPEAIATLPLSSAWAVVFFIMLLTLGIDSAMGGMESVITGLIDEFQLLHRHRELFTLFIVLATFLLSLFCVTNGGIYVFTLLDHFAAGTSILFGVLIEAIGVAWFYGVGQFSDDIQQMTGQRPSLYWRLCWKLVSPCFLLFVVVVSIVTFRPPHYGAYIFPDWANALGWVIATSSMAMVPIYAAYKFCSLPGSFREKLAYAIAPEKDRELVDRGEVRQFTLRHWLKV
ERb coact inh – blocks coactivator binding to human estrogen receptor beta; Q92731; TR-FRET ER-beta LBD / SRC1-Cy5 peptide binding; receptor agonist-loaded with 1 µM estradiol; inhibition, % at 25.6 µM; 1.3% of 86,000 active;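 active = compounds whose percent inhibition of the receptor-coactivator binding signal exceeds about 50% in the single-dose screen, limit read from the data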
MT1-MMP txn act – activates MT1-MMP transcription; AID 750; activation factor at 10 µM; 0.16% of 86,000 active; HT1080 MT1-MMP promoter luciferase reporter, luminescence, overnight; hits give high values;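 active = activation factor of at least 2 for MT1-MMP transcription at 10 µM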
ERa coact inh – blocks coactivator binding to human estrogen receptor alpha. TR-FRET ER-alpha LBD / SRC-1 peptide, estradiol-bound. inhibition, % at 25.6 µM. 1.7% of 86,000 active. AID 629; in the data active = inhibition above about 50%
Each line names hits and unclear results; the compound was inactive in the other large screens; [ ] = dose if it differs, or a comment. A selection: hits, their analogues and other compounds. The true share with any hit is near 3.8%.

O=C(Cn1c(=O)oc2cc(S(=O)(=O)N3CCc4ccccc43)ccc21)NC1CCCC1	none
COc1ccccc1-n1c(CNc2ccc(F)cc2)nnc1SCC(=O)Nc1cc(C)on1	none
CN(C)S(=O)(=O)c1ccc(C(=O)Nc2ccc(Cl)cc2)cc1	ERb coact inh 64[fluorescence artefact?]
CCOc1ccc(-c2nnn(CC(=O)c3ccc4c(c3)OCCO4)n2)cc1	ERa coact pot 213.2
COc1ccccc1NC(=O)C1=C(C)NC(SCC(=O)c2ccccc2)=C(C#N)C1c1ccco1 (stereo not drawn)	ERa coact pot 278[fluorescence artefact?]
CSc1nnc(Cn2c(=O)sc3ccccc32)n1-c1cccc(Cl)c1	none
C=C1C(=O)[C@@]23[C@H](O)C[C@@H]4C(C)(C)CC[C@H](O)[C@]4(C)[C@@H]2C[C@H](O)[C@@H]1[C@H]3O	DAT uptake mod -4.8 (no result: ERa coact pot, ERb coact inh, MT1-MMP txn act, ERa coact inh)
CNC(=O)CN(C)S(=O)(=O)c1ccc(F)cc1	none
COC(=O)c1ccc(CSc2nnc(SCc3ccc(C(=O)OC)o3)s2)o1	none
CCCCOC(=O)c1cc(-c2ccc(/C=N/n3cnnc3)o2)ccc1Cl	ERa coact inh 56
O=C(Nc1ccccc1-c1nc2ccccc2o1)c1ccc2c(c1)OCCO2	ERa coact pot 217.0[fluorescence artefact?] (no result: DAT uptake mod)
Cc1ccc(COc2ccsc2-c2n[nH]c(=S)n2C)cc1	none (no result: ERa coact pot, ERb coact inh, MT1-MMP txn act, ERa coact inh)
CC[C@H](C)[C@@H](NC(=O)O[C@@H]1C(=O)c2cc(Br)ccc2O[C@H]1c1ccc2c(c1)OCO2)C(=O)OC	none (no result: ERa coact pot, ERb coact inh, MT1-MMP txn act, ERa coact inh)
CC(C)(C)OC(=O)N[C@@H](Cc1ccccc1)[C@H](O)c1ccco1	none (no result: ERa coact pot, ERb coact inh, MT1-MMP txn act, ERa coact inh)
Cc1cc(NC(=O)CSc2nnc(-c3ccoc3C)o2)no1	DAT uptake mod 2.6
Cc1cc2oc(=O)cc(CN3CCN(Cc4ccccc4)CC3)c2cc1Cl	none
CCOc1ccc(C(=O)Nc2cc(C)c3c(=O)oc4ccccc4c3n2)cc1	ERa coact pot 315[fluorescence artefact?]
CCCCCCN(C(=O)CCCCCN1C(=O)NC(C2CC2)C(C(=O)OCc2ccccc2)=C1C)C(C(=O)NCCCC)c1ccc(OCC(=O)OC)c(C(=O)OC)c1 (stereo not drawn)	none (no result: ERa coact pot, DAT uptake mod, ERb coact inh, ERa coact inh)
CC(C)(C)C(=O)Nc1nc(C2CCCN2S(=O)(=O)c2ccc(Cl)cc2)cs1 (stereo not drawn)	none
COC(=O)[C@@]1(Cc2ccc(OC)cc2)[C@H]2c3cc(C(=O)N4CCCC4)n(C[C@H](O)CO)c3C[C@H]2CN1C(=O)c1ccccc1	none (no result: ERa coact pot, ERb coact inh, ERa coact inh)
CC1CC(NC(=O)c2cnc3n(c2=O)CCS3)CC(C)(C)C1 (stereo not drawn)	DAT uptake mod -2.57
COc1ccc2cc3cc(C(=O)Nc4ccc5c(c4)OCCO5)oc3nc2c1	ERa coact pot 208.6, ERa coact inh 70.9[fluorescence artefact?]
CCCCc1nnc(NC(=O)C(C)Sc2nc(C)cc(=O)[nH]2)s1 (stereo not drawn)	none
C=C1CCN([C@@H](Cc2ccccc2)C(=O)NCCCc2ccccc2)S(=O)(=O)c2ccccc21	none (no result: ERa coact pot, ERb coact inh, MT1-MMP txn act, ERa coact inh)
COc1ccc(C(C(=O)NC2CCCC2)N(C(=O)c2ccco2)c2ccc3c(c2)OCO3)cc1OC (stereo not drawn)	ERb coact inh 57
Cc1cc(=O)oc2cc(OCC(=O)OCC(=O)N3CCc4ccccc43)ccc12	none
Cc1cnnn1-c1ccc(C(=O)CCl)cc1	none (no result: DAT uptake mod)
CCc1c(C(=O)N/N=C/c2ccc(C)o2)csc1C	none
Cc1ccccc1-n1c(SC/C(O)=C(\C#N)c2nc3ccccc3[nH]2)nnc1-c1ccncc1	ERb coact inh 54.2, ERa coact inh 62.5[fluorescence artefact?]
COC(=O)c1ccc(CSc2nc(C)nc3sc(C)c(C)c23)o1	ERa coact inh 55
CC/C(=C\C1CCCCC1)C(NP(=O)(c1ccccc1)c1ccccc1)c1ccccc1 (stereo not drawn)	none (no result: ERa coact pot, ERb coact inh, MT1-MMP txn act, ERa coact inh)
CCCCCCN(C(=O)CCCCCN1C(=O)NC(c2ccc(-c3ccccc3)cc2)C(C(=O)OCc2ccccc2)=C1C)C(C(=O)NCCCC)c1ccc(OCC(=O)O)c(C(=O)O)c1 (stereo not drawn)	none (no result: ERa coact pot, DAT uptake mod, ERb coact inh, ERa coact inh)
C=CCOC(=O)C1=C(C)NC(SCC(=O)Nc2ccc(C)c(Cl)c2)=C(C#N)C1c1ccco1 (stereo not drawn)	ERa coact inh 94[fluorescence artefact?]
Cn1ccnc1SCC(=O)Nc1cccc(O)c1	none
Cc1ccc(CNC(=O)Cn2c([N+](=O)[O-])cnc2C)cc1	none (no result: ERa coact pot, ERb coact inh, MT1-MMP txn act, ERa coact inh)
CCn1c(CCNC(=O)c2ccccc2Cl)n[nH]c1=S	none (no result: ERa coact pot, ERb coact inh, MT1-MMP txn act, ERa coact inh)
Clc1ccc2oc(-c3ccccc3)nc2c1	ERb coact inh 57[fluorescence artefact?] (no result: MT1-MMP txn act)
Cc1cc(F)ccc1NCc1cc2c(cc1[N+](=O)[O-])OCO2	DAT uptake mod -8.02 (no result: ERa coact pot, ERb coact inh, MT1-MMP txn act, ERa coact inh)
CO/C([O-])=N/c1c[n+](-c2ccc(Cl)cc2)no1	none
O=C1c2cccc3cccc(c23)C(=O)N1c1ccc2ncccc2c1	ERa coact inh 71[fluorescence artefact?]
C=CCOC(=O)C1=C[C@H](C2CC2)[C@@H](CCCO)[C@H](OCC)O1	none (no result: ERa coact pot, ERb coact inh, MT1-MMP txn act, ERa coact inh)
CCC(=O)Nc1c(-c2ccc(OC)cc2)c(=O)c2ccccc2n1C	DAT uptake mod -9.1
O=C(Nc1ccc(Cl)cn1)c1ccc2ccccc2n1	none
COc1ccc(CCNC(=O)C2CC(c3ccccc3F)=NO2)cc1 (stereo not drawn)	none (no result: ERa coact pot, ERb coact inh, MT1-MMP txn act, ERa coact inh)
Cc1cc(C)n2nc(C(=O)NCc3ccccc3)cc2n1	none
CC(=O)c1cccc(NC(=O)C2CCN(S(C)(=O)=O)CC2)c1	none
Cc1cccc(NC(c2ccc(O)cc2)c2ccc3ccc(C)nc3c2O)n1 (stereo not drawn)	ERa coact pot 320[fluorescence artefact?]
O=C(O)CCCN=CC1=C(O)C(C(=O)c2ccccc2)CCC1=O (stereo not drawn)	DAT uptake mod 1.8
CSC1=N/C(=C\c2ccc(Br)o2)C(=O)S1	ERb coact inh 72, ERa coact inh 69
CC(C)Cn1c(N)c(C(=O)CSc2nnnn2-c2ccc(Cl)cc2)c(=O)n(C)c1=O	ERa coact pot 327 (no result: DAT uptake mod)
O=S(=O)(c1ccccc1)n1ccc2cccnc21	none (no result: ERa coact pot, ERb coact inh, MT1-MMP txn act, ERa coact inh)
O=C(NC1(C(F)(F)F)NC(=O)N(C2CCCCC2)C1=O)c1cccs1 (stereo not drawn)	DAT uptake mod -3.31
Cc1occc1-c1nnc(SCC(=O)c2ccc(F)cc2)o1	none
CC(C)COC(=O)c1ccc2c(c1O)C(=O)c1ccccc1C2=O	none
O=C(Cn1c(=O)oc2cc(S(=O)(=O)N3CCCCCC3)ccc21)NC1CCCCC1	ERa coact pot 349
CCN1CCC(C(N)=O)CC1	ERb coact inh 51
COC(=O)CNC(=O)[C@@]1(C)C=C[C@@H](Cc2ccccc2)N1C(C)=O	none (no result: ERa coact pot, DAT uptake mod, ERb coact inh, ERa coact inh)
O=C(NCCN1CCCCCC1)c1ccc(N2CCCC2=O)cc1	ERa coact inh 55[fluorescence artefact?]
COc1ccc(C2C=C(c3ccccc3)Nc3ncnn32)cc1 (stereo not drawn)	ERb coact inh 86[fluorescence artefact?]
CCC1=NNc2cccc3c(OC)ccc1c23	ERb coact inh 100.5[fluorescence artefact?], ERa coact inh 99.1[fluorescence artefact?]
CN(CCCNC(=O)c1cn(C)c2ccc(S(=O)(=O)N(C)C)cc2c1=O)c1ccccc1	none
COC(=O)c1ccc(C(NC(=O)OCc2ccccc2)/C(I)=C/[C@@H](C)C(=O)NCc2cc(C)n(C)n2)cc1 (stereo partly drawn)	none (no result: ERa coact pot, DAT uptake mod, ERb coact inh, ERa coact inh)
Cc1ccc(-c2nn(CC(=O)NC(C)c3ccccc3)c(=O)c3ccccc23)cc1 (stereo not drawn)	ERa coact pot 207.5[fluorescence artefact?]
Cc1cc(C)cc(NC(=O)CSc2nnc(Cc3cccn3C)n2-c2ccc(F)cc2)c1	DAT uptake mod 2.59
COc1ccc(C(=O)/C=C\N2CCOCC2)cc1	DAT uptake mod -2.7
Cc1csc(NC(=O)c2sc3nc(-c4cccs4)ccc3c2N)n1	ERb coact inh 53[fluorescence artefact?], ERa coact inh 85[fluorescence artefact?]

Assay outcomes from PubChem.
